Screening data (PubChem)
CYP2C9 inh = human CYP2C9 inhibition | CYP2C9 Supersomes, luciferin-H conversion, luminescence | 96,000 tested, 20% active | P11712 | AID 777 | inhibition, % at 5 µM;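 active = blocking of liver enzyme CYP2C9 beyond about 50% at 5 µM, limit read from the data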
Target sequence (P11712 whole entry, looked up): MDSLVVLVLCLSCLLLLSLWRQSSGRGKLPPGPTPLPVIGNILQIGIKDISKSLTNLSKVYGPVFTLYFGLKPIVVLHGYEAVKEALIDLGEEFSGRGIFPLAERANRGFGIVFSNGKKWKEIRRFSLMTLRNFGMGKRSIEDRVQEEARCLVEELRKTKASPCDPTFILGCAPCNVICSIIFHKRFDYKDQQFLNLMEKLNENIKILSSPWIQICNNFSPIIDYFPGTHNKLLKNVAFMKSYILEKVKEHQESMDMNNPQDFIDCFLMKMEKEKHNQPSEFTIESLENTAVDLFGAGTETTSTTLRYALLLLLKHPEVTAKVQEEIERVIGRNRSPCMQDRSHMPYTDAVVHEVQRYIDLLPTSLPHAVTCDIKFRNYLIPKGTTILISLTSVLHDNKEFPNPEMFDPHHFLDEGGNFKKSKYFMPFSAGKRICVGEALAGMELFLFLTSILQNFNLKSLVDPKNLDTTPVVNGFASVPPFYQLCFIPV
PostGolgi ctrl = inhibits growth of the yeast control strain; efflux-deficient yeast background strain, growth absorbance A615, 16 h; inhibition, % at 10 µM; 98,000 tested, 5% active; AID 738
CYP2C9 act = increases human cytochrome P450 2C9 activity | P11712 | recombinant CYP2C9, luciferin-H conversion, luminescence; active compounds read high; factor 1 = untreated enzyme, 0 = blocked | AID 1024 | 96,000 tested, 1.4% active | activation factor at 5 µM;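 active = activation factor of 2 or more for CYP2C9 at a 5 µM dose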;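 note: 0 = sulfaphenazole-blocked wells and 1 = vehicle-only wells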
PostGolgi yeast = growth inhibition of a yeast mutant, post-Golgi transport screen. post-Golgi transport phenotypic cell assay. inhibition, % at 10 µM. 98,000 tested, 0.9% active. AID 739;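 note: yeast cells grown in 1536-well plates; yeast grown about 18 h at 30C before absorbance read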
CYP2C19 inh = human CYP2C19 inhibition; P33261; CYP2C19 Supersomes, luciferin-H EGE luminescence, 30 min; inhibition, % at 5 µM; 96,000 tested, 21% active; AID 778;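 active = CYP2C19 inhibition above a set limit at 5 µM in the primary screen, cut at about 50% in these data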;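 note: plate controls were negative control wells for no effect and 2.5 mM tranylcypromine positive control for full effect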
CYP2C19 act = activators of human cytochrome P450 2C19; P33261; recombinant CYP2C19, luciferin-H EGE luminescence; active compounds read high; 0 = fully inhibited enzyme, 1 = untreated enzyme; activation factor at 5 µM; 96,000 tested, under 10 active;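 active = activation factor of at least 2 at 5 µM in the primary screen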;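 note: 0 = wells with 2.5 mM tranylcypromine and 1 = vehicle-only wells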
The depositor's hits bear a star; . = not tested or not shown. Shown are actives, neighbours in structure and some others; about 32% of the full set was active somewhere. Cut-off read from the data, not from the text of the source, unless noted: active = inhibition above about 30%; inactive = the rest.

SMILES | CYP2C9 inh | PostGolgi ctrl | CYP2C9 act | PostGolgi yeast | CYP2C19 inh | CYP2C19 act
Cc1ccccc1C(=O)NC1CCN(CC(=O)Nc2nccs2)CC1 | -9.7 | 15.3 | 1.1 | 12.8 | -11.3 | 1.1
CCOc1cc(CNc2ccc(Br)cc2)cc(Br)c1OCC(=O)NC(C)(C)C | 89.1* | 10.8 | 0.1 | -5.1 | 20.9 | 0.8
Cc1csc(NC(=O)COc2ccc3c(C)cc(=O)oc3c2)n1 | -27.9 | -2.1 | 1.3 | -7.8 | 2.5 | 1
c1ccc(-n2ncc3c(NCCCN4CCOCC4)ncnc32)cc1 | -3.7 | 3.2 | 1 | -6.3 | 1.1 | 1
Cc1ccc(NC(=O)CCC(=O)OCC(=O)c2ccc(Oc3ccc([N+](=O)[O-])cc3)cc2)c(C)c1 | -16.0 | 12.2 | 1.2 | 1.9 | 8.7 | 0.9
O=C(c1ccccc1Br)N1CCN(c2ccccc2)CC1 | 32.8 | -16.0 | 0.7 | -1.2 | 59.7* | 0.4
O=C(Cn1cnc2ccccc2c1=O)NCC(=O)N1CCN(c2ccccn2)CC1 | -11.1 | -0.6 | 1.1 | 2.7 | -3.5 | 1
O=c1cc(O)nc(SCc2ccc(Cl)cc2)[nH]1 | 19.4 | 2.2 | 0.8 | 2.0 | 5.5 | 0.9
Cn1c(=O)n(Cc2ccccc2)c(=O)c2c1nc(NCC1CCCO1)n2Cc1ccccc1 (stereo unspecified) | 66.2* | 24.4 | 0.3 | 2.1 | 3.0 | 1
Cn1c(C(=O)Nc2ccc3c(c2)OCCO3)cc2sccc21 | -35.2 | -4.4 | 1.4 | -8.9 | 25.4 | 0.7
Cc1cccc(-n2c(C)cc(/C=N/NC(=O)c3ccc(CN4CCOCC4)cc3)c2C)c1 | 76.9* | 5.7 | 0.2 | -9.5 | 39.5 | 0.6
CC(Sc1nnc(-c2ccc(O)cc2)o1)C(=O)Nc1cccc2ccccc12 (stereo unspecified) | 14.5 | 8.8 | 0.9 | -5.4 | 72.0* | 0.3
C=CCNC(=O)c1ccc(N(C)S(=O)(=O)c2ccc(OC)cc2)cc1 | 86.2* | -3.6 | 0.1 | -5.4 | 73.0* | 0.3
Cc1nn(C(=O)Cn2ccc([N+](=O)[O-])n2)c(C)c1Br | 5.6 | -11.4 | 0.9 | -5.3 | 11.0 | 0.9
CC(C)Cn1[nH]c2c3c(ccc2c1=O)C(=O)c1ccccc1C3=O | 80.0* | 25.0 | 0.2 | 11.7 | 61.0* | 0.4
CCC(OC(=O)c1nsc(Cl)c1Cl)C(=O)NCc1ccco1 (stereo unspecified) | 57.2* | 0.0 | 0.4 | -2.8 | 59.3* | 0.4
COc1ccccc1NS(=O)(=O)c1ccc(O)cc1 | -125.7 | 19.5 | 2.3* | 2.5 | 86.5* | 0.1
Cn1c(-c2ccc(F)cc2)cnc1NCc1cccc(F)c1 | 36.6 | 3.6 | 0.6 | -1.7 | 53.3* | 0.5
C/C(=N\Nc1ccc([N+](=O)[O-])cc1)c1cccc(N)c1 | 40.4 | 5.4 | 0.6 | 31.4* | 90.4* | 0.1
CCOc1ccc(C(=S)NC2CCCCC2)cc1OC | -0.1 | 7.0 | 1 | 0.3 | 12.8 | 0.9
Cc1ccc(C(=O)N/N=C\c2ccc[nH]2)cc1[N+](=O)[O-] | 1.6 | 2.1 | 1 | -2.3 | 6.2 | 0.9
O=C(c1ccncc1)N1CCN(c2ccc(F)cc2)CC1 | 31.3 | -0.3 | 0.7 | 3.2 | 91.4* | 0.1
C(=N\N1CCN(C2c3ccccc3-c3ccccc32)CC1)/c1cccnc1 | 91.0* | 22.9 | 0.1 | 3.6 | 83.7* | 0.2
COc1ccc(CCN(C(=O)C(F)(F)F)C(C(=O)NC2CCCCC2)c2ccc(C)s2)cc1OC (stereo unspecified) | 36.2 | 4.2 | 0.6 | 4.0 | -0.4 | 1
C#CCOc1ccc2c(C)cc(=O)oc2c1 | 2.2 | 19.6 | 1 | 0.0 | 64.4* | 0.4
SMILES | CYP2C9 inh | PostGolgi ctrl | CYP2C9 act | PostGolgi yeast | CYP2C19 inh | CYP2C19 act
C=CCSc1nc(C)c2cc(C)cc(C)c2n1 | 16.2 | 0.9 | 0.8 | 5.6 | 37.1 | 0.6
O=S(=O)(Nc1ccc2c(c1)nc1n2CCN(Cc2ccccc2)C1)c1ccc(Cl)cc1 | 97.9* | -6.7 | 0 | 9.4 | 87.9* | 0.1
C=CCn1sc(=N)c(C#N)c1N | 15.8 | -5.3 | 0.8 | 14.4 | -6.0 | 1.1
CC1CCc2nc(NC(=O)C3COc4ccccc4O3)sc2C1 (stereo unspecified) | 16.5 | 28.7 | 0.8 | 20.7 | -1.1 | 1
CCC1(c2ccc(F)cc2)NC(=O)N(CC(=O)N2CCOCC2)C1=O (stereo unspecified) | -6.7 | . | 1.1 | . | -1.7 | 1
O=C(CCN1CCN(c2ccccc2F)CC1)Nc1ccccc1F | 65.7* | 2.7 | 0.3 | -1.9 | 54.4* | 0.5
Cc1ccc(NC(=O)CSc2nnc(-c3cnccn3)n2-c2ccccc2)cc1 | -0.9 | 7.8 | 1 | -4.7 | 7.8 | 0.9
OC(Cn1cncn1)c1ccc(Cl)cc1Cl (stereo unspecified) | 56.3* | 40.1* | 0.4 | 77.7* | 98.1* | 0
CCN(CC)C(=O)CSc1nc(O)c(Cc2ccccc2)c(=O)n1-c1ccccc1 | -3.5 | 15.3 | 1 | 5.0 | -2.5 | 1
COc1ccc(OC)c(C(=O)c2ccc(C(=O)N3CCCCC3)cc2)c1 | 72.9* | 26.3 | 0.3 | -7.8 | 13.1 | 0.9
CNc1ncc(C(=O)c2ccc(Cl)c(Cl)c2)s1 | 47.9 | 11.9 | 0.5 | 5.6 | 52.7* | 0.5
CCn1c(=O)cc(SCC(=O)Nc2ccc(Cl)cc2)c2ccccc21 | -11.8 | -0.5 | 1.1 | -6.1 | -14.9 | 1.1
COc1cc(OC)cc(C(=O)NC2=NCCS2)c1 | -2.4 | 1.0 | 1 | -13.9 | -3.8 | 1
CCc1c(C)sc(NC(=O)c2cccs2)c1C(=O)OC(C)C | 64.3* | 9.7 | 0.4 | 3.9 | 50.7* | 0.5
C/C(N)=C(/C#N)C(=O)COC(=O)CSc1ccccc1 | 40.0 | 1.1 | 0.6 | -3.0 | 47.5 | 0.5
O=C(NC(=S)N(Cc1ccccc1)Cc1ccccc1)c1ccccc1F | 53.0* | 24.8 | 0.5 | 16.3 | 21.9 | 0.8
O=C(Nc1cccnc1)c1ccc(COc2ccccc2Br)o1 | 60.1* | 23.9 | 0.4 | -4.0 | 88.7* | 0.1
CC(=O)OC(C(=O)NCc1ccco1)c1ccncc1 (stereo unspecified) | 55.2* | -3.5 | 0.4 | -1.9 | 31.2 | 0.7
O=C(Cn1nc(C(=O)O)c2ccccc2c1=O)NCC1CCCO1 (stereo unspecified) | -16.9 | 23.9 | 1.2 | 11.9 | -15.6 | 1.2
COc1ccc(-c2cc(-c3cc(F)ccc3O)[nH]n2)cc1OC | -6.6 | 30.2* | 1.1 | 1.6 | -10.4 | 1.1
CCOC(=O)C(CO)(NC(C)=O)C(=O)OCC | -10.9 | -1.2 | 1.1 | 7.3 | -16.3 | 1.2
